# The source made the active and inactive calls.
# How the values were obtained:
# Albumin (Bos taurus) = Albumin (Bos taurus) (UniProt P02769); assay: bovine serum albumin binders on microarray, profiling panel, artefact control for SMM control protein annotation, biochemical, small-molecule microarray, Alexa647 label, 635/667 nm fluorescence (AID 1118); conditions: BSA-A647 binding, fluorescence 635 nm, higher = more signal;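 note: score merges 667 nm emission intensity and signal-to-noise per printed compound spot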
# [1] = small-molecule microarray binders of probe aXIP, primary screen, biochemical, NeuroSMM set, 635/667 nm fluorescence (AID 1119); conditions: higher = more signal, called active from +8 up or from −8 down;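 note: probe is the protein aXip251-270 applied at 1 µg/mL to compound-printed slides; binding of probe to printed compounds measured as 667 nm fluorescence plus signal to noise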
# [2] = small-molecule binders of probe aNOTCH3, primary screen, biochemical, small-molecule microarray, 635/667 nm fluorescence (AID 1120); conditions: higher = more signal;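 note: probe is a biotin-tagged antibody raised against NOTCH3 rather than NOTCH3 protein; score merges spot fluorescence near 667 nm with spot signal to noise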
# [3] = small-molecule binders of probe aNOTCH2, primary screen, biochemical, small-molecule microarray, 635/667 nm fluorescence (AID 1121); conditions: higher = more signal;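 note: score merges feature fluorescence read at 667 nm with its signal to noise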
# [4] = target: Carbonic anhydrase 2 (Homo sapiens) (UniProt P00918); assay: CAII small-molecule binders, profiling panel, biochemical, small-molecule microarray, Alexa647-labelled CAII (AID 1122); conditions: CAII-A647 binding fluorescence, higher = more signal
# [5] = COS7 lysate on small-molecule microarray, probe aHis, 635 nm (AID 1123); conditions: COS7 cell lysate, fluorescence, higher = more signal;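 note: z-score combines 667nm fluorescence intensity with signal-to-noise per printed compound spot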
# [6] = compound binding in COS7 lysate, probe aLAP1, primary screen, cell lysate, small-molecule microarray (AID 1124); conditions: probe aLAP1, fluorescence, higher = more signal;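 note: lysate comes from COS7 cells expressing LAP1 and is applied at 0.3 µg/mL; score merges spot fluorescence near 667 nm with signal-to-noise over triplicate slides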
# Sam68 (KHDRBS1) = assay: Sam68 small-molecule binders, primary screen, biochemical, small-molecule microarray, 635 nm fluorescence (AID 1125); conditions: small-molecule microarray binding, higher = more signal;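 note: score merges 667 nm channel intensity with signal to noise over triplicate slides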
# [7] = tested on: Chordin-like protein 2 (CHRDL2); assay: CHRDL2 small-molecule binders, primary screen, biochemical, small-molecule microarray, 635 nm fluorescence (AID 1126); conditions: small-molecule microarray binding, fluorescence 635 nm; higher = more signal;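 note: printed compound slides probed with Chrdl2 protein at 4 µg/mL for 1 h at 4 C; score merges 667 nm emission intensity with signal to noise over three replicate slides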
# [8] = target: Concanavalin-A (Canavalia ensiformis) (UniProt P02866); assay: ConA small-molecule binders, primary screen, artefact control for SMM control protein annotation, biochemical, small-molecule microarray, Alexa647 label, 635 nm (AID 1127); conditions: ConA-A647 binding fluorescence, higher = more signal;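 note: z combines 667 nm emission intensity with signal-to-noise across three replicate slides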
# [9] = anti-His antibody binders, primary screen, artefact control for SMM control protein annotation, biochemical, small-molecule microarray, 635 nm fluorescence (AID 1128); conditions: anti-His Alexa647 antibody binding, higher = more signal;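 note: score merges feature fluorescence with signal-to-noise for each printed compound spot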
# [10] = tested on: Human papillomavirus type 1a E7 protein (residues 1-88); assay: HPV1a E7 small-molecule binders, primary screen, biochemical, small-molecule microarray, residues 1-88, 635 nm (AID 1129); conditions: small-molecule microarray binding, fluorescence 635 nm; higher = more signal
# [11] = target: Focal adhesion kinase 1 (Homo sapiens) (UniProt Q05397); assay: small-molecule microarray binders of FAK, primary screen, biochemical, 635/667 nm fluorescence, BSA, DTT (AID 1130); conditions: PTK2 binding, 635 nm fluorescence, higher = more signal;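 note: composite of spot emission at 667 nm and signal to noise over triplicate slides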
# [12] = tested on: Fibrinogen (Alexa647-labelled); assay: fibrinogen binders on compound microarrays, profiling panel, artefact control for SMM control-protein annotation, biochemical, small-molecule microarray, 635/667 nm fluorescence (AID 1131); conditions: fibrinogen-A647 binding fluorescence, higher = more signal;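 note: z-score merges 667 nm fluorescence with per-spot signal-to-noise over triplicate slides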
# [13] = target: Follistatin (Homo sapiens) (UniProt P19883); assay: follistatin binders on small-molecule microarrays, primary screen, biochemical, small-molecule microarray, 635/667 nm fluorescence (AID 1132); conditions: FST binding, 635 nm fluorescence, higher = more signal
# [14] = target: Fibroblast growth factor 2 (Homo sapiens) (UniProt P09038); assay: FGF2 binders on small-molecule microarrays, primary screen, biochemical, small-molecule microarray, 635/667 nm fluorescence (AID 1133); conditions: small-molecule microarray binding, FGF2, fluorescence 635/667; higher = more signal
# [15] = mitochondrial membrane potential change in A549 cells, profiling panel, cell-based, JC-1 fluorescence, basal, 24 h, 100 nL (AID 1138); conditions: higher = more signal;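 note: A549 lung adenocarcinoma cells under basal conditions with no added stimulus; test concentration not given here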
# Lefty1 = Lefty1 binders on small-molecule microarrays, primary screen, biochemical, small-molecule microarray, 635/667 nm fluorescence (AID 1139); conditions: small-molecule microarray binding, fluorescence 635/667; higher = more signal
# [16] = tested on: wheat germ agglutinin (Triticum aestivum), Alexa647-labelled; assay: wheat germ agglutinin binders on compound microarrays, profiling panel, artefact control for SMM control-protein annotation, biochemical, small-molecule microarray, 635/667 nm fluorescence (AID 1140); conditions: WGA-A647 binding, 635 nm fluorescence, higher = more signal;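 note: score merges 667 nm feature emission with signal to noise over triplicate slides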
# [17] = target: Luciferin 4-monooxygenase (Photinus pyralis) (UniProt P08659); assay: firefly luciferase enzyme inhibitors, primary screen, biochemical, luminescence, purified enzyme, 2006 set (AID 1141); conditions: SteadyGlo luminescence, 30 min, higher = more signal, called active from +8 up or from −8 down;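 note: cell-free assay with purified firefly luciferase at 100 ng per well in PBS; test concentration not given here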
# Sequence of Luciferin 4-monooxygenase (Photinus pyralis) (P08659 whole entry, looked up): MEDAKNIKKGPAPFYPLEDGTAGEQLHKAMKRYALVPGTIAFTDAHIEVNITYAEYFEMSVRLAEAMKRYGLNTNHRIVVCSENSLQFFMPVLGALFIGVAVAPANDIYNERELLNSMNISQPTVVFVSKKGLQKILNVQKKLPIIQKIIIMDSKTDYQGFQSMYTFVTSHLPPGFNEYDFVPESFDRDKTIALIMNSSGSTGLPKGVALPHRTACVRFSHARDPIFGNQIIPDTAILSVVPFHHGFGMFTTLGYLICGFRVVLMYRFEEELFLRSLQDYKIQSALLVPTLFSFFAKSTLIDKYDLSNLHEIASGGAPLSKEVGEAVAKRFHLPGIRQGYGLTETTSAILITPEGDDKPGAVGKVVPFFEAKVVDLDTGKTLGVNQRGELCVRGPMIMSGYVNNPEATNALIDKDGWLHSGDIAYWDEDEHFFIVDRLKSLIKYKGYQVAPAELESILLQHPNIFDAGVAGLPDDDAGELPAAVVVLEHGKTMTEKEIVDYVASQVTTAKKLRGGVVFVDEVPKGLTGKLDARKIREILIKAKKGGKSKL
# Sequence of Albumin (Bos taurus) (P02769 whole entry, looked up): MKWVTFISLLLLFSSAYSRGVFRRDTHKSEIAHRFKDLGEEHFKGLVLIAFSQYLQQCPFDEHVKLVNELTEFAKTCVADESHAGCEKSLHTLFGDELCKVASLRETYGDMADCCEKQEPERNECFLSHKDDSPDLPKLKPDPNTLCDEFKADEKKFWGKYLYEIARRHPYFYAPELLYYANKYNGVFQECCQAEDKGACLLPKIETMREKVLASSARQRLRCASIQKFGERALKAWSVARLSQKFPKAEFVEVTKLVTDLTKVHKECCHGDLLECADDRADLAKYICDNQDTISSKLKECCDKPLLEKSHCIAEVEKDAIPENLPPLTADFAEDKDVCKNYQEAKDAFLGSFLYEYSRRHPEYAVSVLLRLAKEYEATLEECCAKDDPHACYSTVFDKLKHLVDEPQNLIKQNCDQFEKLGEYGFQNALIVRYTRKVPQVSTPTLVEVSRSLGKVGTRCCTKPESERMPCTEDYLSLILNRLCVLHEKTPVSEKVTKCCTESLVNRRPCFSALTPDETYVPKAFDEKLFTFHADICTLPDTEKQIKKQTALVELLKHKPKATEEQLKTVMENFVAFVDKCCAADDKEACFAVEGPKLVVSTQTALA
# Sequence of Follistatin (Homo sapiens) (P19883 whole entry, looked up): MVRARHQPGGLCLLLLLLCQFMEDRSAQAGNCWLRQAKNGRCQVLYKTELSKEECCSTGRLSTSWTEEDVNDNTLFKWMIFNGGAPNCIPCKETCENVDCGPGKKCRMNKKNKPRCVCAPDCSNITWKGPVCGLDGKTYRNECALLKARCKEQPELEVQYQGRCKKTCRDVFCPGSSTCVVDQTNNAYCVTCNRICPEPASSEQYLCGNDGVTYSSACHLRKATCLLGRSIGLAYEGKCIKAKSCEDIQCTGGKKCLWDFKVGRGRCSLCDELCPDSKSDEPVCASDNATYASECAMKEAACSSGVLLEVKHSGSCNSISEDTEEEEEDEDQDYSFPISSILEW
# Sequence of Concanavalin-A (Canavalia ensiformis) (P02866 whole entry, looked up): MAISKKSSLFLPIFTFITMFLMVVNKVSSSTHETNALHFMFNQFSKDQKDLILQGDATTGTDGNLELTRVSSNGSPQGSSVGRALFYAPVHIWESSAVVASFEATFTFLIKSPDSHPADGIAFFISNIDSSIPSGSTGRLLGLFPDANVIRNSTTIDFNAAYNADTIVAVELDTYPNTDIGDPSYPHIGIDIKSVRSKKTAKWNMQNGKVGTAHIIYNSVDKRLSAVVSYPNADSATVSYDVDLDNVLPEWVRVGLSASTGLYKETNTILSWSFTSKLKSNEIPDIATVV
# Sequence of Focal adhesion kinase 1 (Homo sapiens) (Q05397 whole entry, looked up): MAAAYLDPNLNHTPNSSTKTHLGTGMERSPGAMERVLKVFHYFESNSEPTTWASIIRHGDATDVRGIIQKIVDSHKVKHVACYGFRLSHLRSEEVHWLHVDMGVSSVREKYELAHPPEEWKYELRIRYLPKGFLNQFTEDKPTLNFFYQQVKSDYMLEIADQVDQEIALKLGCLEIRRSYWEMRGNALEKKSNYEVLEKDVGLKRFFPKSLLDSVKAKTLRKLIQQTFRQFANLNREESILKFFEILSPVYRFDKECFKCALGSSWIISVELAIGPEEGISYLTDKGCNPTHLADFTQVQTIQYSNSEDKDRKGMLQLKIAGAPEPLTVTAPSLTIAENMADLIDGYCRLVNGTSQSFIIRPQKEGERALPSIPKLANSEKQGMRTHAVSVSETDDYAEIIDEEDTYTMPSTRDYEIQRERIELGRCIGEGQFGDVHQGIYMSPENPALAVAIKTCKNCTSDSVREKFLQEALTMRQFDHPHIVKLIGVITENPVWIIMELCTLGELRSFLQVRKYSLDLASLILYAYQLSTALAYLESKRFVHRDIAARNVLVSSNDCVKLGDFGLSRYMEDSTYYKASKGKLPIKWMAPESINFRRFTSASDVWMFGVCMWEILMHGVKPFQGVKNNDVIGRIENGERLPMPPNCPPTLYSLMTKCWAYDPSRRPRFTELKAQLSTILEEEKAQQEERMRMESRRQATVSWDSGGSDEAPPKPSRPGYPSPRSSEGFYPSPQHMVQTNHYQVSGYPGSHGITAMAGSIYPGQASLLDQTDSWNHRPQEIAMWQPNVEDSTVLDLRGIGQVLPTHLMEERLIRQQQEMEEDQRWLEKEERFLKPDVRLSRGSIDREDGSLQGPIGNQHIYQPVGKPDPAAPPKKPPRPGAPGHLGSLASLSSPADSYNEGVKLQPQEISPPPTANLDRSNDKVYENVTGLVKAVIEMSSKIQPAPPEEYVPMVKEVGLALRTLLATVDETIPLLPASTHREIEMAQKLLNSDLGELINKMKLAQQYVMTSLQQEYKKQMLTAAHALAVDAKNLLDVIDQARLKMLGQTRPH
# Sequence of Fibroblast growth factor 2 (Homo sapiens) (P09038 whole entry, looked up): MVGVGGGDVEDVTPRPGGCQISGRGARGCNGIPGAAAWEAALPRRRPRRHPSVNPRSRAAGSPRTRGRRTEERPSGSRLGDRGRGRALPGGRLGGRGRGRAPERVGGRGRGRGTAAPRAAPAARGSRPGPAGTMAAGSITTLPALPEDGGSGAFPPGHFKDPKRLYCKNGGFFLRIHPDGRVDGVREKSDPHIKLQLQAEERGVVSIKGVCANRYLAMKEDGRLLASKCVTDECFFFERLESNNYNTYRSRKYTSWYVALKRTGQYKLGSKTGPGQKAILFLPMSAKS
Structure (SMILES),composite z-score (Albumin (Bos taurus)),composite Z-score [1],composite z-score [2],composite z-score [3],composite z-score [4],composite z-score [5],composite z-score [6],composite z-score (Sam68 (KHDRBS1)),composite z-score [7],composite z-score [8],composite z-score [9],composite z-score [10],composite z-score [11],composite z-score [12],composite z-score [13],composite z-score [14],z-score [15],composite z-score (Lefty1),composite z-score [16],z-score [17]
CC(C)N1C(=O)[C@@]2(Cc3ccccc31)c1ccccc1C(=O)N(Cc1ccccc1)[C@H]2c1ccc(CO)cc1,-0.103,-0.289 (inactive),-0.118,-0.205,-0.224,0.0227,1.79,0.316,0.702,-0.0679,2.84,-0.299,-0.0689,-0.375,0.848,0.203,0.591,0.13,-0.622,-0.52 (inactive)
COC(=O)[C@H](Cc1ccccc1)N1CC(C)(OC)O[C@@H](Cc2ccccc2)[C@H]1/C=C/C1CC1 (stereo not given in full),-0.266,0.571 (inactive),-0.165,-0.108,0.348,0.763,0.106,0.417,-0.359,0.371,0.575,0.145,0.0639,0.47,0.0103,0.0959,0.385,-0.14,0.808,-0.138 (inactive)
CC(C)c1ccc(NN2C(C(O)c3ccccc3)C=CC3C(=O)N(c4ccccc4)C(=O)C32)cc1 (stereo not given),0.834,-0.175 (inactive),0.216,-0.0194,0.574,1.79,-0.191,1.32,-0.747,1.12,0.593,1.19,0.684,1.02,0.075,-0.522,0.266,-0.56,1.13,-2.04 (inactive)
C=CCOC(=O)[C@H]1[C@@H]2C(=O)O[C@@H](c3ccccc3)[C@@H](c3ccccc3)N2[C@@H](c2ccc(OCCOC(=O)[C@H]3C[C@H]4C(=O)NCC(=O)N4[C@H]3c3cccc(OCCO)c3)cc2)[C@]12C(=O)Nc1ccc(I)cc12,-0.0037,0.642 (inactive),0.138,-0.125,0.567,2.2,0.692,1.29,0.866,1.14,0.844,1.06,0.835,0.494,1.41,1.37,-0.715,1.5,0.288,-0.919 (inactive)
CCCNC(=O)[C@@]1(Sc2ccc(C)cc2)CC(=O)N(Cc2cc(C(F)(F)F)cc(C(F)(F)F)c2)[C@@H]1c1ccc(CO)cc1,-0.919,-0.0135 (inactive),-0.163,-0.169,0.504,0.506,-0.0318,-0.528,-1.11,-0.149,2.59,-0.0696,-0.251,-0.452,-0.245,-0.375,-0.328,-0.675,-0.037,-0.297 (inactive)
CCOC(=O)C1=CC[C@@H](c2ccccc2)N(S(=O)(=O)c2ccc(C)cc2)[C@@H]1C#N,0.118,0.4 (inactive),0.0112,-0.026,0.518,1.87,-0.0567,1.23,-0.315,0.855,2.09,1.15,0.165,0.317,0.351,-0.501,0.215,-0.0273,0.72,-0.323 (inactive)
Cc1ccc(S[C@]2(C(=O)NC(C)C)CC(=O)N(Cc3ccccc3)[C@@H]2c2ccc(CO)cc2I)cc1,-0.437,-0.0142 (inactive),-0.229,-0.227,0.784,1.79,0.532,0.636,-2.55,-0.639,-1.01,-0.781,-0.0673,-0.771,-1.35,-0.409,1.32,-1.64,-1.09,-0.629 (inactive)
CCOC(=O)C[C@H]1[C@H](OC(=O)c2ccc(-c3ccccc3)cc2)[C@@H](NC(=O)C2CCCCC2)c2cc(OCCCO)ccc2N1C(=O)Cc1ccc(OC)cc1,0.561,0.204 (inactive),-0.0362,-0.182,-0.0434,0.405,0.652,0.496,0.0463,-0.361,0.132,0.365,0.106,0.267,0.2,0.345,0.47,0.867,0.229,0.347 (inactive)
CCCCCCCCCCC(O)C1C=CC2C(=O)N(C)C(=O)C2N1Nc1ccccc1 (stereo not given),0.0703,0.636 (inactive),-0.0975,-0.271,-0.0594,0.907,0.478,-1.52,-1.84,-0.834,-0.901,-0.339,0.365,-0.624,-1.68,-1.84,0.172,-1.75,-0.848,-0.319 (inactive)
COc1c(C)cc(-c2nc(-c3ccccc3)c3c(c2C)CO[Si]3(C(C)C)C(C)C)cc1C,-0.116,0.257 (inactive),0.178,-0.0048,-0.0127,0.275,-0.314,0.214,0.264,-0.53,-0.0017,0.223,0.0945,0.42,0.62,0.376,0.87,0.53,-0.0784,0.722 (inactive)

# — PubChem BioAssay
